Laboratory results: article PMC5540273 (PLoS ONE, 2017)
Like-named read-outs stand apart in the source and are kept apart here.

Legend:
[1] = test system: FYN; conditions: concentration: 1 μM,replicates: in singlicate; n = 1
[2] = test system: GAK; conditions: concentration: 1 μM,replicates: in singlicate; n = 1
[3] = test system: T1, GCN2(Kin.Dom.2,S808G); conditions: concentration: 1 μM,replicates: in singlicate; n = 1
T1 construct: gene EIF2AK4

[4] = test system: GRK1; conditions: concentration: 1 μM,replicates: in singlicate; n = 1
[5] = test system: T2, GRK2; conditions: concentration: 1 μM,replicates: in singlicate; n = 1
T2 construct: gene ADRBK1

[6] = test system: T3, GRK3; conditions: concentration: 1 μM,replicates: in singlicate; n = 1
T3 construct: gene ADRBK2

[7] = test system: GRK4; conditions: concentration: 1 μM,replicates: in singlicate; n = 1
[8] = test system: GRK7; conditions: concentration: 1 μM,replicates: in singlicate; n = 1
[9] = test system: GSK3A; conditions: concentration: 1 μM,replicates: in singlicate; n = 1
[10] = test system: GSK3B; conditions: n = 1
[11] = test system: T4, HASPIN; conditions: concentration: 1 μM,replicates: in singlicate; n = 1
T4 construct: gene GSG2

[12] = test system: HCK; conditions: concentration: 1 μM,replicates: in singlicate; n = 1
[13] = test system: HIPK1; conditions: concentration: 1 μM,replicates: in singlicate; n = 1
[14] = test system: HIPK2; conditions: concentration: 1 μM,replicates: in singlicate; n = 1
[15] = test system: HIPK3; conditions: concentration: 1 μM,replicates: in singlicate; n = 1
[16] = test system: HIPK4; conditions: concentration: 1 μM,replicates: in singlicate; n = 1
[17] = test system: HPK1; conditions: concentration: 1 μM,replicates: in singlicate; n = 1
[18] = test system: HUNK; conditions: concentration: 1 μM,replicates: in singlicate; n = 1
[19] = test system: ICK; conditions: concentration: 1 μM,replicates: in singlicate; n = 1
[20] = test system: IGF1R; conditions: concentration: 1 μM,replicates: in singlicate; n = 1
[21] = concentration: 1 μM,replicates: in singlicate
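Note: KINOMEscan kinase panel screen.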

COc1cccc(OC)c1C(=O)Nc1cccc(-c2nn3ccccc3c2-c2ccnc(Nc3cccc(F)c3)n2)c1 [GSK361065]
%Inh [1]: 22% | %Inh [2]: 6% | %Inh [3]: 0% | %Inh [4]: 0% | %Inh [5]: 0% | %Inh [6]: 0% | %Inh [7]: 0% | %Inh [8]: 17% | %Inh [9]: 24% | %Inh [10, 21]: 0% | %Inh [11]: 0% | %Inh [12]: 30% | %Inh [13]: 31% | %Inh [14]: 0% | %Inh [15]: 0% | %Inh [16]: 84% | %Inh [17]: 2% | %Inh [18]: 15% | %Inh [19]: 0% | %Inh [20]: 7%

CCOC(=O)N1CCC(n2cnc(-c3ccc(F)cc3)c2-c2ccnc(N)n2)CC1 [SB-219952]
%Inh [1]: 0% | %Inh [2]: 59% | %Inh [3]: 44% | %Inh [4]: 0% | %Inh [5]: 8% | %Inh [6]: 0% | %Inh [7]: 32% | %Inh [8]: 20% | %Inh [9]: 0% | %Inh [10, 21]: 37% | %Inh [11]: 0% | %Inh [12]: 0% | %Inh [13]: 37% | %Inh [14]: 17% | %Inh [15]: 15% | %Inh [16]: 0% | %Inh [17]: 5% | %Inh [18]: 0% | %Inh [19]: 70% | %Inh [20]: 0%

CC(=O)Nc1ccc(-c2cc3ncnc(SCC(=O)O)c3s2)cc1
%Inh [1]: 0% | %Inh [2]: 59% | %Inh [3]: 0% | %Inh [4]: 0% | %Inh [5]: 11% | %Inh [6]: 19% | %Inh [7]: 6% | %Inh [8]: 0% | %Inh [9]: 0% | %Inh [10, 21]: 3% | %Inh [11]: 13% | %Inh [12]: 15% | %Inh [13]: 96.7% | %Inh [14]: 97.5% | %Inh [15]: 95.1% | %Inh [16]: 95.6% | %Inh [17]: 11% | %Inh [18]: 0% | %Inh [19]: 60% | %Inh [20]: 0%

Cn1ccc2ncnc(Oc3ccc(NC(=O)Nc4cccc(C(F)(F)F)c4)c(Cl)c3)c21
%Inh [1]: 0% | %Inh [2]: 1% | %Inh [3]: 21% | %Inh [4]: 32% | %Inh [5]: 0% | %Inh [6]: 0% | %Inh [7]: 0% | %Inh [8]: 0% | %Inh [9]: 28% | %Inh [10, 21]: 0% | %Inh [11]: 0% | %Inh [12]: 47% | %Inh [13]: 26% | %Inh [14]: 15% | %Inh [15]: 0% | %Inh [16]: 17% | %Inh [17]: 39% | %Inh [18]: 2% | %Inh [19]: 0% | %Inh [20]: 0%

O=c1[nH]cc(-c2ccc(O)cc2)c2sc(-c3ccncc3)cc12 [GSK1033723]
%Inh [1]: 21% | %Inh [2]: 16% | %Inh [3]: 6% | %Inh [4]: 0% | %Inh [5]: 0% | %Inh [6]: 0% | %Inh [7]: 0% | %Inh [8]: 0% | %Inh [9]: 63% | %Inh [10, 21]: 22% | %Inh [11]: 88% | %Inh [12]: 0% | %Inh [13]: 67% | %Inh [14]: 72% | %Inh [15]: 90.1% | %Inh [16]: 22% | %Inh [17]: 44% | %Inh [18]: 0% | %Inh [19]: 0% | %Inh [20]: 0%

NC(=O)c1ccc(-c2cc3ncnc(SCC(=O)O)c3s2)cc1
%Inh [1]: 0% | %Inh [2]: 45% | %Inh [3]: 0% | %Inh [4]: 30% | %Inh [5]: 0% | %Inh [6]: 0% | %Inh [7]: 0% | %Inh [8]: 0% | %Inh [9]: 14% | %Inh [10, 21]: 0% | %Inh [11]: 0% | %Inh [12]: 13% | %Inh [13]: 94.8% | %Inh [14]: 96.1% | %Inh [15]: 92% | %Inh [16]: 79% | %Inh [17]: 2% | %Inh [18]: 0% | %Inh [19]: 10% | %Inh [20]: 0%

O=C(Nc1cccc(C(F)(F)F)c1)c1cccc(Oc2ccc3nccn3n2)c1
%Inh [1]: 62% | %Inh [2]: 0% | %Inh [3]: 0% | %Inh [4]: 9% | %Inh [5]: 0% | %Inh [6]: 35% | %Inh [7]: 10% | %Inh [8]: 0% | %Inh [9]: 0% | %Inh [10, 21]: 2% | %Inh [11]: 0% | %Inh [12]: 52% | %Inh [13]: 0% | %Inh [14]: 8% | %Inh [15]: 20% | %Inh [16]: 65% | %Inh [17]: 0% | %Inh [18]: 0% | %Inh [19]: 31% | %Inh [20]: 20%

COC(=O)c1cccc(NC(=O)NC2CCN(c3ccnc(Nc4cc(OC)c(OC)c(OC)c4)n3)C2)c1 (centres unmarked) [GSK1379767]
%Inh [1]: 9% | %Inh [2]: 27% | %Inh [3]: 0% | %Inh [4]: 13% | %Inh [5]: 0% | %Inh [6]: 49% | %Inh [7]: 0% | %Inh [8]: 0% | %Inh [9]: 2% | %Inh [10, 21]: 0% | %Inh [11]: 15% | %Inh [12]: 5% | %Inh [13]: 0% | %Inh [14]: 0% | %Inh [15]: 6% | %Inh [16]: 0% | %Inh [17]: 72% | %Inh [18]: 0% | %Inh [19]: 0% | %Inh [20]: 3%

CCCC(=O)Nc1n[nH]c2ncccc12 [SB-601436]
%Inh [1]: 0% | %Inh [2]: 0% | %Inh [3]: 0% | %Inh [4]: 13% | %Inh [5]: 0% | %Inh [6]: 0% | %Inh [7]: 0% | %Inh [8]: 11% | %Inh [9]: 38% | %Inh ([10]; 1 µM): 9% | %Inh [11]: 29% | %Inh [12]: 0% | %Inh [13]: 20% | %Inh [14]: 0% | %Inh [15]: 0% | %Inh [16]: 0% | %Inh [17]: 6% | %Inh [18]: 28% | %Inh [19]: 7% | %Inh [20]: 0%

O=C(NCC1CC1)c1ccc(-c2cc(C(=O)NC3CC3)ccc2F)cc1 [GW810445]
%Inh [1]: 0% | %Inh [2]: 0% | %Inh [3]: 0% | %Inh [4]: 1% | %Inh [5]: 19% | %Inh [6]: 0% | %Inh [7]: 0% | %Inh [8]: 0% | %Inh [9]: 0% | %Inh [10, 21]: 0% | %Inh [11]: 2% | %Inh [12]: 10% | %Inh [13]: 0% | %Inh [14]: 0% | %Inh [15]: 0% | %Inh [16]: 12% | %Inh [17]: 0% | %Inh [18]: 56% | %Inh [19]: 0% | %Inh [20]: 0%
